# Measurements published in PubChem BioAssay.
# Tested on: Wnt5a (protein binding on small-molecule microarray)
# Test: small molecules binding Wnt5a protein – biophysical, small-molecule microarray, 635/667 nm fluorescence, primary screen (AID 1142);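 further: fluorescence read at 667 nm with signal to noise per printed feature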
# Settings: 635 nm fluorescence, higher = more signal
row,Compound,composite z-score
1,CCCC[C@H]1OB(O)C[C@H]2C1=C(COc1ccccc1)C[C@H]1C(=O)C=CC(=O)[C@H]12,0.119
2,COCCOC(=O)N1C(=O)[C@@]2(c3cc(C#CCC(C(=O)OC)C(=O)OC)ccc31)[C@H](C(=O)Nc1nc3ccccc3s1)[C@H]1C(=O)O[C@H](c3ccccc3)[C@H](c3ccccc3)N1[C@@H]2c1ccc(O)cc1,0.624
3,COC(=O)[C@@]1(Cc2ccc(OC)cc2)[C@H]2c3cc(C(=O)N4CCCC4)n(Cc4ccc(Cl)c(C(F)(F)F)c4)c3C[C@H]2CN1C(=O)c1ccccc1,0.344
4,Cc1ccc(F)cc1S(=O)(=O)N[C@H]1CCN(Cc2ccc(OC(C)C)cc2)C1,-0.223
5,COCCOC(=O)N1C(=O)[C@@]2(c3cc(C#CCNC(N)=O)ccc31)[C@H](C(=O)Nc1nc3ccccc3s1)[C@H]1C(=O)O[C@H](c3ccccc3)[C@H](c3ccccc3)N1[C@@H]2c1ccccc1OCCO,0.553
6,CCCCC(O)C1C=CC2C(=O)N(c3ccccc3)C(=O)C2N1Nc1ccc([N+](=O)[O-])cc1 (stereo unspecified),0.044
7,CCCN1C(=O)[C@@]2(c3ccc([N+](=O)[O-])cc3)CC(=O)N(CC34CC5CC(CC(C5)C3)C4)[C@@H]2c2ccc(CO)cc21,-0.347
8,O=C1C=C(c2ccccc2)C(=O)C2=C1CC([C@H]1Oc3ccccc3S(=O)(=O)N3CCC[C@@H]13)=CC2,-0.0842
9,O=C1[C@H]2C=C(I)[C@H](C[C@@H]2OCCCCCCO)[C@@]12CO2,-0.302
10,N#Cc1ccc(-c2cccc(=O)o2)cc1,0.0017
11,N#Cc1ccc(NN2C(C(O)C3CC=CCC3)C=CC3C(=O)N(c4ccccc4)C(=O)C32)cc1 (stereo unspecified),0.223
